Measurements published in PubChem BioAssay.
Where “and” joins values, the source holds several entries; their conditions need not be identical. Identical values can stand only once. Inconclusive results are not listed. Calls of active or inactive are those of the source. Unless noted, the limit is not given here; nearly all actives have AC50 up to about 26 µM.

Columns and labels:
[1] = viability loss in pontine glioma line – cell-based, SU-DIPG-XVII, MIPE5.0, CellTiter-Glo, qHTS, dose response (AID 1347060); conditions: CellTiter-Glo ATP luminescence;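 as to AC50: cells exposed to compound for 48 hours before viability readout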
[2] = viability loss in pontine glioma line – cell-based, SU-DIPG-XIII, MIPE4.0, CellTiter-Glo, qHTS, dose response (AID 1347061; cut-off not given, nearly all actives have AC50 up to about 37 µM;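 also: cells exposed to compound for 48 hours before readout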); conditions: CellTiter-Glo ATP luminescence
[3] = viability loss in pontine glioma line – cell-based, JHH-DIPG-1, MIPE4.0, CellTiter-Glo, qHTS, dose response (AID 1347062; cut-off not given, nearly all actives have AC50 up to about 27 µM;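 as to AC50: cells exposed to compound for two days before readout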); conditions: JHH-DIPG-1 viability, CellTiter-Glo ATP luminescence
[4] = viability loss in pontine glioma line – cell-based, SU-DIPG-IV, MIPE4.0, CellTiter-Glo, qHTS, dose response (AID 1347063; cut-off not given, nearly all actives have AC50 up to about 30 µM;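 also: compound exposure lasted 48 hours before the viability readout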); conditions: CellTiter-Glo ATP luminescence
[5] = viability loss in pontine glioma line – cell-based, SU-DIPG-XXV, MIPE5.0, CellTiter-Glo, qHTS, dose response (AID 1347065); conditions: CellTiter-Glo ATP luminescence;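 also: cells exposed to compound for 48 hours before ATP readout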
[6] = growth inhibition of DIPG cells – cell-based, MIPE4.0 library, CellTiter-Glo luminescence, qHTS (AID 1347066; cut-off not given, nearly all actives have AC50 up to about 30 µM;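 also: cells exposed to compound for 48 hours before readout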); conditions: SU-DIPG-VI viability, CellTiter-Glo ATP luminescence
[7] = JHH-DIPG-1 glioma cell viability, MIPE5.0 library, CellTiter-Glo luminescence, qHTS (AID 1347067); conditions: JHH-DIPG-1 glioma viability, CellTiter-Glo ATP luminescence;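 also: cells exposed to compound for 48 hours before readout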
[8] = growth inhibition of DIPG cells – cell-based, MIPE5.0 library, qHTS (AID 1347068; cut-off not given, nearly all actives have IC50 up to about 30 µM;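 as to IC50: cells exposed to compound for 48 hours before viability readout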); conditions: SU-DIPG-XXV viability
[9] = compounds altering HSF1 focus formation in cells – imaging, Selleck Cancer Library (AID 1347162; in the data active = plate-normalised HSF1 focus index below about 0.46); conditions: human cells, HSF1 nuclear foci imaging, at 10 µM; SSMD: measured here: HSF1 foci SSMD mean; cell count: measured here: cell number; plate-normalised HSF1 focus index: stronger effect = lower value
[10] = drug combination growth inhibition, ovarian cancer – cell-based, oncology-focused library, rucaparib conditional, profiling panel (AID 1508598;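 active = normalized viability below 100% at a tested concentration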); conditions: patient-derived ovarian cancer cells, CellTiter-Glo viability, 144 h, stronger effect = lower value
[11] = viability loss with induced miR-34 in A549 – imaging, A549 dox-inducible miR-34, nuclei and caspase counts, primary screen (AID 1347080;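 active = compounds whose cell count with miR-34 switched on is under 0.7 times the count with it off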); conditions: A549 miR-34 inducible, Hoechst nuclei count, 48 h
[12] = MELAS cybrid and Rieske KO viability enhancers – cell-based, MELAS cybrids, Rieske KO mouse fibroblasts, CellTiter-Glo, primary screen (AID 1508586;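 active = mean z-score across replicates of 1.96 or higher in either the MELAS or the Rieske mutant cell line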;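 also: z relative to plate mean and SD of compound and empty wells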); conditions: low glucose
[13] = stronger effect = lower value, cell number ratio, induced over uninduced
[14] = measured here: relative caspase fold change +Dox/-Dox
[15] = measured here: total cells with miR-34 induction, stronger effect = lower value
[16] = measured here: total cells without miR-34 induction
[17] = MELAS cybrid survival, CellTiter-Glo 48 h, stronger effect = higher value
[18] = Rieske KO mouse fibroblast survival, CellTiter-Glo 72 h

CCC[C@@H](C=O)NC(=O)[C@H](CC(C)C)NC(=O)[C@H](CC(C)C)NC(=O)OCc1ccccc1
active: AC50 [1] 0.332 µM | AC50 [2] 0.935 µM | AC50 [3] 0.372 µM | AC50 [4] 0.148 µM | AC50 [5] 0.186 µM | AC50 [6] 0.526 µM | AC50 [7] 0.525 µM | IC50 [8] 0.59 µM

COc1ccc(C2CC(c3ccccc3)=NN2c2ccc(S(N)(=O)=O)cc2)cc1 (stereo not given)
2.07: SSMD [9]
active: AC50 [3] 4.69 µM | AC50 [4] 16.6 µM
inactive: outcome [1] | outcome [2] | outcome [5] | outcome [6] | outcome [7] | plate-normalised HSF1 focus index [9] 1.13
7280: cell count [9]

CC(C)(F)C[C@H](N[C@@H](c1ccc(-c2ccc(S(C)(=O)=O)cc2)cc1)C(F)(F)F)C(=O)NC1(C#N)CC1
inactive: outcome [1] | outcome [2] | outcome [3] | outcome [4] | outcome [5] | outcome [6] | outcome [7] | outcome [8]

CC(C)Nc1cc(C(F)(F)F)cc2nc(NC(=O)c3cccnc3)nn12
inactive: outcome [1] | outcome [2] | outcome [3] | outcome [4] | outcome [5] | outcome [6] | outcome [7] | outcome [8]

CN(C)C/C=C/C(=O)Nc1cc2c(Nc3ccc(F)c(Cl)c3)ncnc2cc1O[C@H]1CCOC1
active: AC50 [1] 13.2 µM | AC50 [2] 23.5 µM | AC50 [3] 16.6 µM | AC50 [4] 16.6 µM | AC50 [5] 8.33 µM | AC50 [6] 29.6 µM | AC50 [7] 9.34 µM | IC50 [8] 4.17 µM | viability ([10]; at 0.00122 µM, OCI-C5x cells, without rucaparib) 100% | viability ([10]; at 0.00122 µM, OCI-P5x cells, with rucaparib 20 µM, 100% = cells with rucaparib alone) 97.9% | viability ([10]; at 0.00122 µM, OCI-P5x cells, without rucaparib) 99.7% | viability ([10]; at 0.00488 µM, OCI-C5x cells, without rucaparib) 80.6% | viability ([10]; at 0.00488 µM, OCI-P5x cells, without rucaparib) 99.9% | viability ([10]; at 0.0195 µM, OCI-C5x cells, with rucaparib 10 µM, 100% = cells with rucaparib alone) 70.1% | viability ([10]; at 0.0195 µM, OCI-C5x cells, without rucaparib) 66.7% | viability ([10]; at 0.0195 µM, OCI-P5x cells, without rucaparib) 96.3% | viability ([10]; at 0.0781 µM, OCI-C5x cells, with rucaparib 10 µM, 100% = cells with rucaparib alone) 67.5% | viability ([10]; at 0.0781 µM, OCI-C5x cells, without rucaparib) 69.5% | viability ([10]; at 0.0781 µM, OCI-P5x cells, without rucaparib) 94.8% | viability ([10]; at 0.313 µM, OCI-C5x cells, with rucaparib 10 µM, 100% = cells with rucaparib alone) 62.7% | viability ([10]; at 0.313 µM, OCI-C5x cells, without rucaparib) 63.1% | viability ([10]; at 0.313 µM, OCI-P5x cells, without rucaparib) 94.2% | viability ([10]; at 1.25 µM, OCI-C5x cells, with rucaparib 10 µM, 100% = cells with rucaparib alone) 6.05% | viability ([10]; at 1.25 µM, OCI-C5x cells, without rucaparib) 46% | viability ([10]; at 1.25 µM, OCI-P5x cells, with rucaparib 20 µM, 100% = cells with rucaparib alone) 8.68% | viability ([10]; at 1.25 µM, OCI-P5x cells, without rucaparib) 66.6% | viability ([10]; at 5 µM, OCI-C5x cells, with rucaparib 10 µM, 100% = cells with rucaparib alone) 3.87% | viability ([10]; at 5 µM, OCI-C5x cells, without rucaparib) 22.5% | viability ([10]; at 5 µM, OCI-P5x cells, with rucaparib 20 µM, 100% = cells with rucaparib alone) 0.219% | viability ([10]; at 5 µM, OCI-P5x cells, without rucaparib) 6.79%
-10.2: SSMD [9]
6000: cell count [9]
inactive: plate-normalised HSF1 focus index [9] 0.64 | viability ([10]; at 0.000305 µM, OCI-C5x cells, with rucaparib 10 µM, 100% = cells with rucaparib alone) 118% | viability ([10]; at 0.000305 µM, OCI-C5x cells, without rucaparib) 114% | viability ([10]; at 0.000305 µM, OCI-P5x cells, with rucaparib 20 µM, 100% = cells with rucaparib alone) 123% | viability ([10]; at 0.000305 µM, OCI-P5x cells, without rucaparib) 107% | viability ([10]; at 0.00122 µM, OCI-C5x cells, with rucaparib 10 µM, 100% = cells with rucaparib alone) 116% | viability ([10]; at 0.00488 µM, OCI-C5x cells, with rucaparib 10 µM, 100% = cells with rucaparib alone) 107% | viability ([10]; at 0.00488 µM, OCI-P5x cells, with rucaparib 20 µM, 100% = cells with rucaparib alone) 117% | viability ([10]; at 0.0195 µM, OCI-P5x cells, with rucaparib 20 µM, 100% = cells with rucaparib alone) 102% | viability ([10]; at 0.0781 µM, OCI-P5x cells, with rucaparib 20 µM, 100% = cells with rucaparib alone) 122% | viability ([10]; at 0.313 µM, OCI-P5x cells, with rucaparib 20 µM, 100% = cells with rucaparib alone) 120%

Cn1c2cc(S(C)=O)sc2c2cnn(Cc3cccc(N)c3)c(=O)c21 (stereo not given)
inactive: outcome [1] | outcome [2] | outcome [3] | outcome [4] | outcome [5] | outcome [6] | outcome [7] | outcome [8]

Cc1cc(Nc2ncnc3ccc(-c4ccc(CNCCS(C)(=O)=O)o4)cc23)ccc1Oc1ccn2ncnc2c1
1.06: fold change [11, 14]
-0.462: z-score [12, 18]
inactive: outcome [8] | fold change [11, 13] 0.962 | z-score [12, 17] 1.86
8200: cell count [11, 16]
active: AC50 [1] 23.5 µM | AC50 [2] 23.5 µM | AC50 [3] 18.7 µM | AC50 [4] 14.8 µM | AC50 [5] 16.6 µM | AC50 [6] 16.6 µM | AC50 [7] 20.9 µM
7890: cell count [11, 15]

CN[C@@H](C)[C@H]1[C@H](O)C[C@@]2(C)[C@@H]3CC[C@H]4C(C)(C)[C@@H](NC)CC[C@@]45C[C@@]35CC[C@]12C
inactive: outcome [1] | outcome [2] | outcome [3] | outcome [4] | outcome [5] | outcome [6] | outcome [7] | outcome [8]

CC(C)n1cnc2c(NCCc3ccc(O)cc3)nc(-c3csc4ccccc34)nc21
7140: cell count [11, 16]
6480: cell count [11, 15]
0.471: fold change [11, 14]
0.499: z-score [12, 18]
active: AC50 [1] 18.6 µM | AC50 [2] 7.43 µM | AC50 [3] 18.7 µM | AC50 [4] 10.5 µM | AC50 [5] 18.6 µM | AC50 [6] 20.9 µM | AC50 [7] 13.2 µM
inactive: outcome [8] | fold change [11, 13] 0.908 | z-score [12, 17] -0.0908

O=C(O)c1ccc(Nc2ncc3c(n2)-c2ccc(Cl)cc2C(c2c(F)cccc2F)=NC3)cc1
2100: cell count [11, 15]
active: AC50 [1] 4.17 µM | AC50 [5] 0.372 µM | AC50 [7] 16.6 µM
2190: cell count [11, 16]
inactive: outcome [2] | outcome [3] | outcome [4] | outcome [6] | fold change [11, 13] 0.96 | z-score [12, 17] -0.524
0.787: fold change [11, 14]
0.65: z-score [12, 18]

O=C(Nc1cccc(Nc2ncc(Br)c(NCCc3cnc[nH]3)n2)c1)N1CCCC1
2540: cell count [11, 16]
0.914: fold change [11, 14]
0.495: z-score [12, 18]
active: AC50 [1] 4.17 µM | AC50 [2] 16.6 µM | AC50 [3] 16.6 µM | AC50 [4] 16.6 µM | AC50 [5] 1.66 µM | AC50 [6] 14.8 µM | AC50 [7] 3.72 µM
inactive: outcome [8] | fold change [11, 13] 0.952 | z-score [12, 17] -0.631
2420: cell count [11, 15]

NC(=O)c1cccc(-c2cccc(OC(=O)NC3CCCCC3)c2)c1
1.45 and 0.843: fold change [11, 14]
5620 and 8620: cell count [11, 15]
4040 and 9560: cell count [11, 16]
-0.11: z-score [12, 18]
inactive: outcome [1] | outcome [2] | outcome [3] | outcome [4] | outcome [5] | outcome [6] | outcome [7] | outcome [8] | fold change [11, 13] 1.39 and 0.902 | z-score [12, 17] -0.288

CC(C)C[C@H](NC(=O)[C@@H](NC(=O)c1cccc(-c2ccccc2)n1)[C@@H](C)O)B(O)O
active: AC50 [1] 0.0456 µM | AC50 [2] 16.6 µM | AC50 [3] 0.0526 µM | AC50 [4] 0.0235 µM | AC50 [5] 0.0204 µM | AC50 [6] 0.0662 µM | AC50 [7] 0.0811 µM | IC50 [8] 0.0257 µM
